# Only some compounds are listed: those with a hit (about 12% of all), similar ones and a draw of the others.
# TDP1 block: TDP1 (human) enzyme inhibition; Potency, µM (series often up to 130 µM), inactives show at the highest dose activity change, negative = inhibition, actives largely listed as inhibitors; recombinant TDP1, AlphaScreen DNA substrate cleavage; AID 485290; Q9NUW8; 350,000 tested, 0.28% active; further: on the % scale 0 is the no-effect control and ±100 the full control effect; nearly all actives have a fitted effect of over 40% in size
#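 Enzyme-compound mixtures sat 15 min at room temperature, followed by a 5 min reaction with 15 nM final substrate and 10 min with AlphaScreen beads. Recombinant human Tdp1 was used at 1 nM final.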
# Sfp PPTase inh: blocks B. subtilis Sfp PPTase activity; Biochemical Sfp PPTase activity, qHTS; Potency, µM, for the others: largest response in the series, negative = inhibition, hits mostly inhibitors; 310,000 tested, 3.5% active;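 further: the enzyme is Sfp with the accession as filed and its product quenches rhodamine fluorescence; 0% = enzyme reaction without inhibitor and -100% = no enzyme wells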
#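 Compounds were incubated with enzyme (final 15 nM) for 15 min at room temperature before substrate addition started the reaction. Fluorescence at 525 nm excitation, 598 nm emission was recorded immediately and after 30 minutes.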
# G9a inh: inhibitors of human histone lysine methyltransferase G9a | Potency, µM (highest dose often 102 µM), without a hit: at the top dose activity, negative = inhibition, hits mostly inhibitors | G9a H3K9 monomethylation, AlphaScreen, 2 h | 350,000 tested, 8.8% active | AID 504332 | Q96KQ7; further: on the % scale 0 is the no-effect control and ±100 the full control effect; nearly all actives have a fitted effect of over 75% in size
# Target sequence (Q96KQ7 913-1193 limits assumed): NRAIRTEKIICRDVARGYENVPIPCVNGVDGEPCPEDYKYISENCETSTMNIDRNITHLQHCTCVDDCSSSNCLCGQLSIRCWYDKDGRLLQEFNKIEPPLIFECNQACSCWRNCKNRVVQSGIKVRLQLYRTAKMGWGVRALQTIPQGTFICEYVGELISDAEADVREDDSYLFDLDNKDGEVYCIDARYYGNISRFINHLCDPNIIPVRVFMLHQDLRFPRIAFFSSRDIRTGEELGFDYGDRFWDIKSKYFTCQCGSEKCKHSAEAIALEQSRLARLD
#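 Step 1: enzyme (final 20 nM) with compound, 15 min RT. Step 2: substrate peptide 500 nM and SAM 20 uM, 2 h RT. Step 3: anti-H3K9me1 antibody and AlphaScreen beads, 10 min, then plate read.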
# JMJD2A Tudor inh: inhibitors of human JMJD2A Tudor domain | O75164 | AlphaScreen JMJD2A-Tudor / H3K4me3 peptide binding | Potency, µM (doses to about 114 µM), without a hit: at the highest dose activity change, negative = inhibition, usual class: inhibitors | 390,000 tested, 4.4% active | AID 504339; further: on the % scale 0 is the no-effect control and ±100 the full control effect; nearly all actives have a fitted effect of over 50% in size
# BAZ2B block: inhibitors of human BAZ2B bromodomain; Potency, µM (doses to about 114 µM), for the others: top-dose activity change, negative = inhibition, usual class: inhibitors; 360,000 tested, 4.4% active; AlphaScreen BAZ2B-H3K14Ac peptide displacement; Q9UIF8; AID 504333; further: on the % scale 0 is the no-effect control and ±100 the full control effect; nearly all actives have a fitted effect of over 60% in size
#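 AlphaScreen displacement: compounds (up to 110uM) incubated 30 min at room temperature with a preformed 50 nM BAZ2B/50 nM biotinylated H3K14Ac peptide complex in PBS pH 7.4 with Tween-20. Donor and acceptor beads at 10 ug/mL final added, 20 min light-protected before reading.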
# HP1b chromo inh: HP1-beta chromodomain-methylated histone interaction inhibition | P83916 | AlphaScreen HP1-beta / biotin-H3K9me3 peptide binding | Potency, µM (titrated, usually from 114 µM), inactives show at the top dose activity change, negative = inhibition, most hits filed as inhibitors | 390,000 tested, 0.56% active | AID 540317; further: nearly all actives have a fitted effect of over 70% in size
# Target sequence (P83916 whole entry, looked up): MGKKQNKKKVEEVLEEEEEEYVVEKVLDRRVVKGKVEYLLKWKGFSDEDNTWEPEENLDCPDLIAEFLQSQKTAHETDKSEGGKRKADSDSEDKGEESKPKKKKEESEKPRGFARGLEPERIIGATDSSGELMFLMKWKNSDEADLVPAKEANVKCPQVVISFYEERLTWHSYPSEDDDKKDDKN
#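 AlphaScreen: HP1-beta (50 nM) preformed 30 min with biotin-H3(1-18)K9me3 peptide (50 nM) in PBS pH 7.4, 0.01% Tween-20. Compound added for 30 min at RT, then streptavidin donor/nickel chelate acceptor beads (10 ug/mL) for 30 min.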
# An asterisk follows results filed as active; ? = inconclusive; . = no result shown; [ ] = dose if it differs, or a comment. The call rests on the fitted dose curve; in most records, active means well fitted curve in the direction sought with a large enough effect; inconclusive means small, poorly fitted or top-dose-only effect, or another doubt; inactive means no such curve, though single readings can be large; an effect the other way counts as inactive or inconclusive. Potency means the concentration at half of the fitted maximal effect.
SMILES,TDP1 block,Sfp PPTase inh,G9a inh,JMJD2A Tudor inh,BAZ2B block,HP1b chromo inh
COCCCNC(=O)Cn1c(=O)nc(-c2ccccc2)c2ccccc21,1%,.,25%[59 µM],-1%,-3%,41%
CC(=O)Nc1cccc(-c2nc3ccccc3c(=O)o2)c1,3%,19%,11µM*,-9%,1%,58%
CCOC(=O)c1c(NC(=S)Nc2ccccc2)sc2c1CC(C)(C)SC2,1%,-21%,40µM*,-29%,?,-8%
CC(C)CC(=O)Nc1ccc(C(=O)NNC(=S)NC(=O)C2CCCCC2)cc1,14%,10%,?,89µM*,10%,18%
COc1cccc(-c2nc(N)nc(SC)c2C#N)c1,3%,17%,20%,-13%,3%,-2%
COc1cn(CC(=O)Nc2cc(C)ccc2C)c(CN2CCCCC2)cc1=O,-4%,.,-4%[59 µM],-12%,-1%,29%
COc1ccc(C)cc1NC(=O)c1ccc(CN2CCN(c3ccccc3)CC2)cc1,6%,-12%,50µM*,?,?,-9%
O=C1/C(=C\c2ccco2)SC(=S)N1C1CCS(=O)(=O)C1 (configuration not stated),-5%,32µM*,.,56µM*,40µM*,?
O=C(Nc1ccccc1)c1cc2ccccc2o1,2%,-3%,3%[59 µM],10%,5%,49%
CC(C)(C)c1ccccc1NC(=S)NC1CCCCC1,8%,22%,22%,-26%,.,0%
COc1cc(-c2n[nH]c(=S)n2-c2ccc(C)cc2)cc(OC)c1OC,6%,-6%,.,5µM*,50µM*,-7%
CCNC(=O)[C@@H]1CCCN1C(=O)[C@H](CCCN=C(N)N)NC(=O)[C@H](CC(C)C)NC(=O)[C@@H](Cc1c[nH]c2ccccc12)NC(=O)[C@H](Cc1ccc(O)cc1)NC(=O)[C@H](CO)NC(=O)[C@H](Cc1c[nH]c2ccccc12)NC(=O)[C@H](Cc1cnc[nH]1)NC(=O)[C@@H]1CCC(=O)N1,.,?,-31%[12.7 µM],.,.,.
c1nc(NCCc2cnc[nH]2)c2ccc(-c3ccc4c(c3)OCO4)cc2n1,7%,.,.,79µM*,.,.
C=C(C(=O)C(C)(C)O)C(O)c1ccc([N+](=O)[O-])cc1 (configuration not stated),12%,-24%,.,.,.,.
Cc1ccccc1CN1CCN(Cc2ccccc2C(F)(F)F)CC1,.,?,2.8µM*,2.8µM*,28µM*,-32%
Cc1ccc(CCNC(=O)c2cc3ccccn3n2)cc1,3%,.,2%[59 µM],-2%,-9%,29%
C[n+]1cccc(/C=N/NC(=O)CC23CC4CC(CC(C4)C2)C3)c1,3%,-7%,.,-7%,?,22%
COc1ccccc1/C=C\C=N\n1c(C2CCCCC2)n[nH]c1=S,11%,-25%,-5%[0.0925 µM],-22%,?,?
FC(F)(F)c1cccc(-n2c(Cn3nnc4ccccc43)n[nH]c2=S)c1,4%,89µM*,.,-24%,-6%,47%
O=[N+]([O-])c1cc(/C=N/Nc2nc3ccccc3[nH]2)c(O)cc1O,6%,-21%,50µM*,28µM*,20µM*,?
O=c1cc(-c2ccccc2)oc2c(O)c(O)ccc12,-1%[56.1 µM],-91%,-113%[2.33 µM],.,.,.
CCN(CC(=O)Nc1ccc(NC(C)=O)cc1)C(=O)c1cccnc1Sc1ccc(C)c(C)c1,-2%,.,50µM*,-20%,4%,-3%
O=C1Nc2ccccc2/C1=C/C(=O)c1cccs1,14%,45µM*,?,-27%[57.1 µM],35µM*,-25%
